{"source": "PubChem BioAssay", "note": "A number with no mark means an inactive call."}
{"assay": "MM1S myeloma cell viability, profiling panel, resazurin fluorescence, basal, 24 h, PK04 Diversity Set (AID 1174);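 also: MM1S multiple myeloma cell line; test concentration not given here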", "conditions": "higher = more signal, called active from +8 up or from −8 down"}
{"compound": "CC(C)c1ccc(NN2C(C(O)C(C)c3ccccc3)C=CC3C(=O)N(c4ccccc4)C(=O)C32)cc1", "note": "(stereo not given)", "z-score": -1.23}
{"compound": "CC(C)C[C@@H]1NC(=O)[C@@H]2C[C@H](C(=O)NCCCCCCNC(=O)CS)[C@H](c3ccc(O)cc3)N2C1=O", "z-score": -0.471}
{"compound": "COC(=O)Cn1c(C(=O)N(C)C)cc2c1C[C@H]1CN(C(=O)c3ccccc3)[C@@](Cc3ccccc3)(C(=O)OC)[C@@H]21", "z-score": 0.52}
{"compound": "COCCOC(=O)N1C(=O)[C@@]2(c3cc(C#CCC(C(=O)OC)C(=O)OC)ccc31)[C@H](c1ccc(O)cc1)N1[C@H](c3ccccc3)[C@H](c3ccccc3)OC(=O)[C@H]1[C@@H]2C(=O)N1CCc2cc(OC)c(OC)cc2C1", "z-score": 0.222}
{"compound": "Cc1ccc(S[C@]2(C(=O)NCc3ccccc3)CC(=O)N(Cc3ccccc3C(F)(F)F)[C@@H]2c2ccc(CO)cc2I)cc1", "z-score": -2.36}
{"compound": "O=C1C2C=CC(C(O)C3CCCCC3)N(Nc3ccccc3F)C2C(=O)N1c1ccccc1", "note": "(stereo not given)", "z-score": -0.631}
{"compound": "CC[C@H]1C2=C3C(CC[C@H]4C(OCc5ccc(F)cc5C(F)(F)F)OC[C@](C)([C@@H]34)N(C(=O)OC(C)(C)C)C2)C(COC(C)=O)C1COC(C)=O", "note": "(stereo not given in full)", "z-score": -1.04}
{"compound": "CC1CC/C=C\\[C@H]2OC34C=CCN(CCN5CCOCC5)C(=O)[C@H]3N(C(CO)C(C)C)C(=O)[C@@H]4C2C(=O)O1", "note": "(stereo not given in full)", "z-score": -0.885}
{"compound": "COC(=O)C[C@H]1O[C@]2(C(=O)N(C)c3ccccc32)[C@@H](C)[C@@H]1[Si](C)(C)c1ccccc1", "z-score": 0.317}
{"compound": "O=C1O[C@@H](c2ccccc2)[C@@H](c2ccccc2)N2[C@@H](c3ccc(OCCO)cc3)[C@]3(C(=O)Nc4ccc(C#CC5=CCCCC5)cc43)[C@@H](C(=O)Nc3nc4ccccc4s3)[C@H]12", "z-score": -1.21}
{"compound": "CCCCN1CC=CC23O[C@@H]4/C=C\\CCCOC(=O)C4[C@H]2C(=O)N(CCCCCCO)[C@@H]3C1=O", "note": "(stereo not given in full)", "z-score": 1.21}
{"compound": "COC(=O)[C@@]1(Cc2ccc(F)cc2)[C@H]2c3cc(C(=O)N(C)C)n(CCF)c3C[C@H]2CN1C(=O)c1ccccc1", "z-score": -0.182}
{"compound": "CCc1cccc(NC(=O)O[C@H]2[C@H](OC(=O)Nc3ccccc3-c3ccccc3)[C@H](OC(=O)Nc3ccccc3-c3ccccc3)[C@@H](OC)O[C@@H]2CO)c1", "z-score": -0.444}
{"compound": "C=C(COC)C(=O)CC[C@H](OC(C)=O)c1ccccc1OCCO", "z-score": -2.03}
{"compound": "COC(=O)C(CC#Cc1ccc2c(c1)[C@]1(C(=O)N2)[C@H](c2ccc(OCCO)cc2)N2[C@H](c3ccccc3)[C@H](c3ccccc3)OC(=O)[C@H]2[C@@H]1C(N)=O)C(=O)OC", "z-score": -0.551}
{"compound": "COc1ccc([Si](C)(C)[C@H]2[C@H](CC(=O)N(CCO)Cc3ccccc3)O[C@@]3(C(=O)N(Cc4cccc(N5CCCCC5=O)c4)c4ccccc43)[C@@H]2C)cc1", "z-score": -2.35}
{"compound": "COCCCNC(=O)[C@@]1(Cc2ccccc2I)c2ccccc2C(=O)N(Cc2ccccc2C(F)(F)F)[C@H]1c1ccc(CO)cc1", "z-score": 0.377}
{"compound": "CC[C@@H](O[Si](C#C[Si](C(C)C)(C(C)C)C(C)C)(C(C)C)C(C)C)c1cn([C@H](C)c2ccccc2)nn1", "z-score": 0.248}
{"compound": "COCCOC(=O)N1C(=O)[C@@]2(c3cc(C#CCC(C(=O)OC)C(=O)OC)ccc31)[C@H](C(=O)N1CCc3cc(OC)c(OC)cc3C1)[C@H]1C(=O)O[C@H](c3ccccc3)[C@H](c3ccccc3)N1[C@@H]2c1ccccc1OCCO", "z-score": 0.328}
{"compound": "CCCNC(=O)[C@@]1(Sc2ccc(C)cc2)CC(=O)N(Cc2cc(C(F)(F)F)cc(C(F)(F)F)c2)[C@@H]1c1ccc(CO)cc1", "z-score": 0.905}
{"compound": "Cc1ccc(S[C@]2(C(=O)NCc3ccccc3)CC(=O)N(Cc3ccccc3Cl)[C@@H]2c2ccc(CO)cc2)cc1", "z-score": 0.464}
{"compound": "CC1(C)OB(/C=C\\CC(OC(=O)c2ccncc2)c2ccccc2)OC1(C)C", "note": "(stereo not given)", "z-score": 0.217}
{"compound": "COc1cc(Cc2cc3c(c(-c4ccccc4)n2)[Si](C(C)C)(C(C)C)OC3)cc(OC)c1OC", "z-score": 1.03}
{"compound": "C=CCOC(=O)[C@H]1[C@@H]2C(=O)O[C@@H](c3ccccc3)[C@@H](c3ccccc3)N2[C@@H](c2ccc(OCCOC(=O)[C@@H]3C[C@@H]4C(=O)N[C@@H](Cc5ccccc5)C(=O)N4[C@@H]3c3ccc(O)cc3)cc2)[C@]12C(=O)Nc1ccc(I)cc12", "z-score": -1.06}
{"compound": "CC1C2C(CCCO)=CC(C3C(=O)N(C(N)=O)C(=O)C23)N1Cc1cccc(OC(F)(F)F)c1", "note": "(stereo not given)", "z-score": -0.402}
{"compound": "COC(=O)[C@@]1(Cc2ccccc2)[C@H]2c3cc(C(=O)N(C)C)n(Cc4nc5ccccc5[nH]4)c3C[C@H]2CN1C(=O)c1ccccc1", "z-score": -0.204}
{"compound": "CO[C@H]1O[C@H](CO)[C@@H](OC(=O)Nc2cccc(F)c2)[C@H](OC(=O)Nc2ccc3c(c2)OCO3)[C@@H]1OC(=O)Nc1ccc2c(c1)OCO2", "z-score": -1}
{"compound": "O=C1C2C=CC(C(O)c3ccccn3)N(Nc3ccc([N+](=O)[O-])cc3)C2C(=O)N1c1ccccc1", "note": "(stereo not given)", "z-score": -0.494}
{"compound": "CC(C)N1C(=O)[C@@]2(Cc3ccccc31)c1ccccc1C(=O)N(Cc1ccccc1C(F)(F)F)[C@H]2c1ccc(CO)cc1", "z-score": 0.0922}
{"compound": "CN1C2C=C(c3ccc(CO)cc3)C(C3C(=O)N(C(N)=O)C(=O)C32)C1C1CC1", "note": "(stereo not given)", "z-score": -0.611}
{"compound": "CC(C)C[C@@H]1NC(=O)[C@@H]2C[C@H](C(=O)NCCCCCNC(=O)CS)[C@H](c3ccc(O)cc3)N2C1=O", "z-score": 0.974}
{"compound": "CN(C)CCCCNC(=O)[C@H]1C[C@H]2C(=O)N[C@@H](CCCCN(C)C)C(=O)N2[C@H]1c1ccc(O)cc1", "z-score": 0.419}
{"compound": "CCOC(=O)C[C@H]1[C@H](OC(=O)c2ccccc2-c2ccccc2)[C@@H](NC(=O)CC(C)C)c2cc(OCCCO)ccc2N1C(=O)c1ccccc1", "z-score": 0.351}
{"compound": "CCCCCCc1nc(-c2ccc(OC)nc2)c(C)c2c1[Si](C(C)C)(C(C)C)OC2", "z-score": 1.86}
{"compound": "COCCCNC(=O)[C@]1(Cc2ccccc2CN=[N+]=[N-])N=C(c2ccc(OCCCO)cc2)O[C@@H]1c1ccccc1N=[N+]=[N-]", "z-score": -4.37}
